Drawing on PubChem BioAssay (NCATS), this text covers parasite growth, % of DMSO control for 40 molecules.

The experiment can be described thus: qHTS profiling of the MIPE4 collection as inhibitors of Plasmodium falciparum (3D7) proliferation (AID 743344).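 Also: scaled between DMSO vehicle wells and 0.29 µM artemisinin as full inhibition.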 The settings on record: P. falciparum 3D7 in erythrocytes, SYBR Green DNA fluorescence, 72 h; at 28.5 µM unless noted. The source says: Plasmodium falciparum is a virulent malarial parasite that kills 1-2 million people worldwide each year. Transmitted by mosquitoes, the sporozoite form of the parasite enters the blood stream to infect hepatocytes, where they become merozoites that infect red blood cells (erythrocytes). Within erythrocytes, merozoites begin a […] cycle of growth and division, after which the parasite is released to infect new red blood cells. Gametocytes, which form within erythrocytes as well, circulate in the bloodstream and are ingested by the mosquito, thereby completing the life cycle. To profile malarial isolates for differential chemical responses and to identify inhibitors of malarial growth, an assay that measures P. falciparum growth and replication within erythrocytes was employed. This assay uses a DNA binding fluorescent dye (SYBR Green) to detect parasite DNA following cell lysis. Because mature erythrocytes lack DNA, only Plasmodium-derived DNA is detected.
The SYBR Green viability assay was adapted from a method described previously (Plouffe et al., 2008). For screening 3 ul culture medium was dispensed into 1536 well black clear bottom plates (Aurora Biotechnologies) using a Multidrop Combi (Thermo Fisher Scientific Inc.), 23 nL compounds in DMSO were added by a pin tool (Kalypsys), and 5 ul of erythrocytes infected with P. falciparum (0.3% parasitemia, 2.5% hematocrit final concentration) were added. The plates were incubated at 37 C in a humidified incubator in 5% CO2 for 72 h, and 2 ul lysis buffer (20 mM Tris HCl, 10 mM EDTA, 0.16% saponin, 1.6% triton X, 10X SYBR Green I supplied as 10,000X […] by Invitrogen) was added to each well. The plates were mixed for 25 sec with gentle shaking and incubated overnight at room temperature in the dark. The following morning, fluorescence intensity at 485(14) nm excitation and 535(25) nm emission wavelengths was measured on an EnVision (Perkin Elmer) plate reader. Plate reads were normalized relative to the control inhibitor (0.29 uM artemisinin) and vehicle (DMSO) wells present on each plate and then corrected by an algorithm using vehicle-only control plates at the beginning and end of the compound plate stack.
(qHTS replaces the single test concentration by a dilution series.)
As for `CNS(=O)(=O)CCc1ccc2[nH]cc(C3CCN(C)CC3)c2c1`, the parasite growth, % of DMSO control amounted to 97.5%.

Molecule `CNCC[C@H](Oc1cccc2ccccc12)c1cccs1` registered a parasite growth, % of DMSO control of 6.18%.

Turning to `CNS(=O)(=O)Cc1ccc2[nH]cc(CCN(C)C)c2c1`, the parasite growth, % of DMSO control was determined as 64.4%.

In the case of `O=c1cc(O)c(Cl)c[nH]1`, the parasite growth, % of DMSO control came to 29%.

For `CCCCc1oc2ccc(NS(C)(=O)=O)cc2c1C(=O)c1ccc(OCCCN(CCCC)CCCC)cc1`, the parasite growth, % of DMSO control amounted to 7.48%.

The molecule `CCCc1nc(C)c2c(=O)[nH]c(-c3cc(S(=O)(=O)N4CCN(CC)CC4)ccc3OCC)nn12` returned a parasite growth, % of DMSO control of 6.01%.

`CC(=O)Oc1ccccc1C(=O)Nc1ncc([N+](=O)[O-])s1` returned a parasite growth, % of DMSO control of 4.65% [at 57.5 µM].

`COc1ccc2cc3[n+](cc2c1OC)CCc1cc2c(cc1-3)OCO2` yielded a parasite growth, % of DMSO control of 5.45%.

In turn, `CCOC(=O)[C@H](CCc1ccccc1)N[C@H]1CCc2ccccc2N(CC(=O)O)C1=O` returned a parasite growth, % of DMSO control of 9.1%.

In turn, `CC[C@H](C)C(=O)O[C@H]1C[C@@H](C)C=C2C=C[C@H](C)[C@H](CC[C@@H]3C[C@@H](O)CC(=O)O3)[C@H]21` returned a parasite growth, % of DMSO control of 73.9%.

In the case of `COc1cc(NS(=O)(=O)c2ccc(N)cc2)nc(OC)n1`, the parasite growth, % of DMSO control is 39.3%.

Regarding `O=C(O)c1cn(C2CC2)c2cc(N3CCNCC3)c(F)cc2c1=O`, the parasite growth, % of DMSO control worked out at 75.2%.

Regarding `CCN1CCCC1CNC(=O)c1cc(S(N)(=O)=O)ccc1OC` (stereo not given), the parasite growth, % of DMSO control was determined as 101%.

`CN1CCN(c2c(F)cc3c(=O)c(C(=O)O)cn(CCF)c3c2F)CC1` displayed a parasite growth, % of DMSO control of 86.6%.

As to `CC1=CC(=O)c2ccccc2C1=O`, the parasite growth, % of DMSO control was found to be 40.3%.

For the molecule `CN(C)CCc1c[nH]c2ccc(C[C@H]3COC(=O)N3)cc12`, the parasite growth, % of DMSO control worked out at 107%.

In the case of `CCOC(=O)c1ccc(OC(=O)CCCCCN=C(N)N)cc1`, the parasite growth, % of DMSO control was found to be 93%.

`COc1ccccc1OCC(O)COC(N)=O` (stereo not given) showed a parasite growth, % of DMSO control of 94.6%.

Molecule `C[C@@H]1CN(c2c(F)c(N)c3c(=O)c(C(=O)O)cn(C4CC4)c3c2F)C[C@H](C)N1` yielded a parasite growth, % of DMSO control of 55.7% [at 9.64 µM].

In turn, `CN(Cc1cc(Br)cc(Br)c1N)C1CCCCC1` displayed a parasite growth, % of DMSO control of 44.4%.

`Cc1nnc(NS(=O)(=O)c2ccc(N)cc2)s1` gave a parasite growth, % of DMSO control of 22.2%.

`COC(c1ccccc1)(c1ccccc1)[C@H](Oc1nc(C)cc(C)n1)C(=O)O`: the parasite growth, % of DMSO control turned out to be 102%.

`CC(N)C12CC3CC(CC(C3)C1)C2` (stereo not given) returned a parasite growth, % of DMSO control of 76.2%.

Consider `COC(=O)Nc1nc2ccc(Sc3ccccc3)cc2[nH]1`, for which the parasite growth, % of DMSO control was 75.4%.

As for `N[C@@H](C(=O)N[C@@H]1C(=O)N2C(C(=O)O)=C(Cl)CS[C@H]12)c1ccccc1`, the parasite growth, % of DMSO control was found to be 80.9%.

The molecule `COc1cnc(NS(=O)(=O)c2ccc(N)cc2)nc1` came in with a parasite growth, % of DMSO control of 87.5%.

`O=C(O)C1CCCN(CCC=C(c2ccccc2)c2ccccc2)C1` (stereo not given): the parasite growth, % of DMSO control was 82.1%.

Take `COC(=O)Nc1nc2ccc(C(=O)c3ccccc3)cc2[nH]1`: the parasite growth, % of DMSO control was found to be 61.1%.

`CC(C)(C#N)c1cc(Cn2cncn2)cc(C(C)(C)C#N)c1` showed a parasite growth, % of DMSO control of 89.6%.

`NC(N)=NC(N)=NCCc1ccccc1` gave a parasite growth, % of DMSO control of 21.2%.

`O=C(N[C@H](CO)[C@H](O)c1ccc([N+](=O)[O-])cc1)C(Cl)Cl` returned a parasite growth, % of DMSO control of 94.4%.

`CC(C)(C)C(=O)OCOP(=O)(COCCn1cnc2c(N)ncnc21)OCOC(=O)C(C)(C)C` displayed a parasite growth, % of DMSO control of 68.2%.

Take `CC1=NN(c2ccccc2)C(=O)C1`: the parasite growth, % of DMSO control is 89.4%.

Turning to `N=C(N)c1ccc(OCCCCCOc2ccc(C(=N)N)cc2)cc1`, the parasite growth, % of DMSO control came to 5.02%.

As for `O=C(NCC1CN(c2ccc(N3CCOCC3=O)cc2)C(=O)O1)c1ccc(Cl)s1` (stereo not given), the parasite growth, % of DMSO control is 74.4%.

In turn, `Cn1nnc2c(C(N)=O)ncn2c1=O` registered a parasite growth, % of DMSO control of 97.2%.

The molecule `CC1CC2C3CCC4=CC(=O)C=C[C@]4(C)[C@@]3(F)[C@@H](O)C[C@]2(C)[C@@]1(O)C(=O)CO` (stereo not given in full) yielded a parasite growth, % of DMSO control of 85.2%.

Take `CCN(CC)CC#CCOC(=O)C(O)(c1ccccc1)C1CCCCC1` (stereo not given): the parasite growth, % of DMSO control is 14.3%.

For `NNC(=O)c1ccncc1`, the parasite growth, % of DMSO control was 5.29%.

Regarding `Nc1nc(=S)c2[nH]cnc2[nH]1`, the parasite growth, % of DMSO control turned out to be 93.4%.
